Laboratory results: PubChem BioAssay (NCI)
Compounds without any hit were thinned out: in the full panel of roughly 79,000, 15% have a hit. The source made the active and inactive calls. Rule as the data show it: active = growth inhibition above about 70%; inactive = the rest.

How the values were obtained:
[1] = NCI Yeast Anticancer Drug Screen. Data for the rad52 strain (AID 147);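 also: 0% = growth of vehicle-treated control cultures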; details: S. cerevisiae rad52 mutant growth inhibition, hits give high values
Summary of the method: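 Inhibition of yeast growth, referenced to vehicle controls, was the measured output for a strain with defective DNA damage repair.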

[2] = NCI Yeast Anticancer Drug Screen. Data for the wt1 strain (AID 149);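 also: 0% = growth of vehicle-treated wt1 cultures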; details: S. cerevisiae wt1 strain (SPY 50644) growth inhibition, hits give high values
Summary of the method: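 wt1 strain grown with compound or vehicle; inhibition taken from the growth difference.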

[3] = NCI Yeast Anticancer Drug Screen. Data for the rad50EPP+ strain (AID 151);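 also: 0% = growth of vehicle-treated control cultures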; details: S. cerevisiae rad50 mutant strain, hits give high values
Summary of the method: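 Genetically defined yeast (rad50EPP+, DNA damage repair alteration) is grown with compound, and inhibition of growth is expressed relative to vehicle-treated controls.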

[4] = NCI Yeast Anticancer Drug Screen. Data for the mgt1 strain (AID 153); details: S. cerevisiae mgt1 mutant growth inhibition, hits give high values
Summary of the method: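 In the mgt1 strain, test compounds were added and growth inhibition was determined relative to vehicle-treated controls.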

[5] = NCI Yeast Anticancer Drug Screen. Data for the rad50 strain (AID 155);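 also: 0% = growth of vehicle-only cultures of the same strain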; details: S. cerevisiae rad50 strain growth inhibition, hits give high values
Summary of the method: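 DNA repair mutant yeast, compound exposure, growth read-out; inhibition is taken relative to vehicle.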

[6] = NCI Yeast Anticancer Drug Screen. Data for the mec2-1 strain (AID 157); details: S. cerevisiae mec2-1 strain, hits give high values
Summary of the method: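 Each compound was tested on mec2-1 yeast, a strain altered in DNA damage repair or cell cycle control. Growth inhibition is reported relative to vehicle.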

[7] = NCI Yeast Anticancer Drug Screen. Data for the sgs1 mgt1 strain (AID 161);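 also: 0% = growth of cultures given vehicle only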; details: S. cerevisiae sgs1 mgt1 strain, hits give high values
Summary of the method: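 Test agents were incubated with a DNA-repair-mutant yeast strain. Growth was then read and compared against vehicle-treated controls.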

[8] = NCI Yeast Anticancer Drug Screen. Data for the CLN2oe strain (AID 163);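 also: 0% = growth of vehicle-only control cultures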; details: S. cerevisiae CLN2oe strain, hits give high values
Summary of the method: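 First, the altered yeast strain was treated with each compound; second, its growth was measured; finally, inhibition was derived by comparison with vehicle controls.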

[9] = NCI Yeast Anticancer Drug Screen. Data for the cln2 rad14 strain (AID 165);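 also: 0% = growth equal to vehicle treated cultures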; details: S. cerevisiae cln2 rad14 strain, hits give high values
Summary of the method: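 Test compounds were added to cln2 rad14 yeast cultures; inhibition of growth was then determined by comparison with vehicle treatment.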

[10] = NCI Yeast Anticancer Drug Screen. Data for the bub3 strain (AID 167); details: S. cerevisiae bub3 mutant strain, hits give high values
Summary of the method: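 In this screen, a yeast mutant lacking normal mitotic checkpoint function is challenged with compound. Relative growth versus vehicle gives the inhibition value.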

[11] = NCI Yeast Anticancer Drug Screen. Data for the wt2 strain (AID 169);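 also: 0% = growth of vehicle-treated yeast cultures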; details: S. cerevisiae wt2 strain growth inhibition, hits give high values
Summary of the method: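 The panel's yeast strains carry defined changes in DNA repair or cell cycle genes. Each strain is grown with compound, and growth loss is scored relative to vehicle.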

[12] = NCI Yeast Anticancer Drug Screen. Data for the mlh1 strain (AID 171);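 also: 0% = growth of vehicle-treated control cultures of the same strain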; details: S. cerevisiae mlh1 strain growth inhibition, hits give high values
Summary of the method: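 Inhibition values reflect reduced yeast growth in the presence of compound, referenced to vehicle controls, using a strain chosen for its alteration in DNA repair or cell cycle control.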

[13] = NCI Yeast Anticancer Drug Screen. Data for the sgs1 strain (AID 173);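 also: 0% = growth of vehicle-only control cultures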; details: S. cerevisiae sgs1 mutant, hits give high values
Summary of the method: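 Vehicle-treated cultures served as reference for growth inhibition of a yeast strain altered in DNA damage repair or cell cycle control after compound exposure.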

[14] = NCI Yeast Anticancer Drug Screen. Data for the mlh1 rad18 strain (AID 175); details: S. cerevisiae mlh1 rad18 strain growth inhibition, hits give high values
Summary of the method: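 Inhibition values reflect reduced growth of mutant yeast versus vehicle-treated controls following compound exposure; the mutations affect DNA damage repair.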

[15] = NCI Yeast Anticancer Drug Screen. Data for the rad18 strain (AID 177); details: S. cerevisiae rad18 mutant growth inhibition, hits give high values
Summary of the method: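 Steps: expose repair-mutant yeast to compound; measure growth; express as inhibition relative to vehicle control.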

[16] = at 5.0 µM (retest, dose inferred, filed as 0.5)
[17] = at 50.0 µM (retest, dose inferred, filed as 5.0)

Measured: growth inhibition

COc1cc(O)c(O)c(C(C)(C)C)c1
inactive: [1]; at 1.2 µM -1% | [1]; at 3.7 µM 3% | [1]; at 11.0 µM 5% | [1]; at 33.0 µM 10% | [1]; at 100.0 µM 19% | [2]; at 1.2 µM -1% | [2]; at 3.7 µM -1% | [2]; at 11.0 µM 4% | [2]; at 33.0 µM 3% | [2]; at 100.0 µM 4% | [3]; at 1.2 µM 12% | [3]; at 3.7 µM 16% | [3]; at 11.0 µM 41% | [3]; at 33.0 µM 53% | [3]; at 100.0 µM 50% | [4]; at 1.2 µM -2% | [4]; at 3.7 µM -2% | [4]; at 11.0 µM 4% | [4]; at 33.0 µM 24% | [4]; at 100.0 µM 12% | [5]; at 1.2 µM 0% | [5]; at 3.7 µM -2% | [5]; [16] 10% | [5]; at 11.0 µM 3% | [5]; at 33.0 µM 6% | [5]; [17] 38% | [5]; at 50.0 µM 63.7% | [5]; at 100.0 µM 12% | [6]; at 1.2 µM -3% | [6]; at 3.7 µM -1% | [6]; [16] 4% | [6]; at 11.0 µM 0% | [6]; at 33.0 µM 5% | [6]; [17] 16% | [6]; at 50.0 µM 59.5% | [6]; at 100.0 µM 18% | [7]; [16] 2% | [7]; [17] 50% | [7]; at 50.0 µM 63.8% | [8]; at 1.2 µM -1% | [8]; at 3.7 µM -3% | [8]; at 11.0 µM 3% | [8]; at 33.0 µM -3% | [8]; at 100.0 µM -6% | [9]; [16] -14% | [9]; [17] 18% | [9]; at 50.0 µM 4.65% | [10]; at 1.2 µM -6% | [10]; at 3.7 µM -5% | [10]; [16] 0% | [10]; at 11.0 µM 2% | [10]; at 33.0 µM 7% | [10]; at 50.0 µM 61.1% | [10]; at 100.0 µM 17% | [11]; at 1.2 µM -1% | [11]; at 3.7 µM 0% | [11]; at 11.0 µM 8% | [11]; at 33.0 µM 12% | [11]; at 100.0 µM 17% | [12]; at 1.2 µM 3% | [12]; at 3.7 µM 3% | [12]; at 11.0 µM 9% | [12]; at 33.0 µM 15% | [12]; at 100.0 µM 26% | [13]; at 1.2 µM 1% | [13]; at 3.7 µM 7% | [13]; at 11.0 µM 16% | [13]; at 33.0 µM 8% | [13]; at 100.0 µM 43% | [14]; [16] 20% | [14]; at 50.0 µM 22.9% | [15]; at 1.2 µM 0% | [15]; at 3.7 µM 1% | [15]; at 11.0 µM -17% | [15]; at 33.0 µM 8% | [15]; at 100.0 µM 16%
active: [10]; [17] 82% | [14]; [17] 82%

O=Cc1ccc2c(c1)C(=O)c1ccccc1C2=O
active: [1]; at 33.0 µM 79% | [1]; at 100.0 µM 92% | [3]; at 33.0 µM 73% | [3]; at 100.0 µM 83% | [5]; at 33.0 µM 80% | [5]; at 50.0 µM 77.6% | [5]; at 100.0 µM 91%
inactive: [1]; at 1.2 µM 4% | [1]; at 3.7 µM 11% | [1]; at 11.0 µM 33% | [2]; at 1.2 µM 1% | [2]; at 3.7 µM -1% | [2]; at 11.0 µM 7% | [2]; at 33.0 µM 18% | [2]; at 100.0 µM 31% | [3]; at 1.2 µM 0% | [3]; at 3.7 µM 5% | [3]; at 11.0 µM 33% | [4]; at 1.2 µM 0% | [4]; at 3.7 µM 9% | [4]; at 11.0 µM 9% | [4]; at 33.0 µM 33% | [4]; at 100.0 µM 55% | [5]; at 1.2 µM 2% | [5]; at 3.7 µM 16% | [5]; [16] -11% | [5]; at 11.0 µM 44% | [5]; [17] 57% | [6]; at 1.2 µM 0% | [6]; at 3.7 µM 7% | [6]; [16] 6% | [6]; at 11.0 µM 12% | [6]; at 33.0 µM 21% | [6]; [17] 21% | [6]; at 50.0 µM 30.8% | [6]; at 100.0 µM 34% | [7]; [16] 5% | [7]; [17] 8% | [7]; at 50.0 µM 39.5% | [9]; [16] -21% | [9]; [17] 16% | [9]; at 50.0 µM 35.9% | [10]; at 1.2 µM -1% | [10]; at 3.7 µM -7% | [10]; [16] -3% | [10]; at 11.0 µM 8% | [10]; at 33.0 µM 9% | [10]; [17] 8% | [10]; at 50.0 µM 36.6% | [10]; at 100.0 µM 7% | [11]; at 1.2 µM 0% | [11]; at 3.7 µM 4% | [11]; at 11.0 µM 14% | [11]; at 33.0 µM 32% | [11]; at 100.0 µM 51% | [13]; at 1.2 µM -3% | [13]; at 3.7 µM -3% | [13]; at 11.0 µM 8% | [13]; at 33.0 µM 38% | [13]; at 100.0 µM 56%
